Rows were chosen to be rich in hits. Some 8.1% of all compounds tested hit in one or more screens of this group.
Epigenetic reg = epigenetic control regulation, reporter derepression; murine LDR cells, GFP reporter derepression, 30 h; Potency, µM (top dose mostly 53.9 µM), inactives show top-dose GFP activation, most hits filed as activators; actives 0.2% (n = 280,000); also: % of control where 0% means no effect; nearly all actives have a fitted effect of over 60% in size
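Readout is the number of GFP-expressing murine LDR cells, counted by cytometry following washing. Cells were treated with compound for 30 h at 37 C; the stably integrated CMV-GFP locus is normally silent.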
Sfp inh = inhibitors of Bacillus subtilis Sfp phosphopantetheinyl transferase | Biochemical Sfp PPTase activity, qHTS | Potency, µM, for inactives: largest response in the series, negative = inhibition, most hits filed as inhibitors | actives 3.5% (n = 310,000) | Q9F4F7;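 also: the enzyme is Sfp with the accession as filed and its product quenches rhodamine fluorescence; 0% = enzyme reaction without inhibitor and -100% = no enzyme wells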
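Fluorescence-quenching assay: 15 nM Sfp-PPTase preincubated 15 min at room temperature with compound, then 5 uM rhodamine-CoA and 12.5 uM BHQ-2-labelled YbbR peptide added. Fluorescence (ex 525/em 598 nm) read at start and after 30 min; difference gives rate.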
RORg inh = ROR gamma (mouse) transcription inhibition; P51450; Drosophila S2 Gal4-RORgamma UAS-luciferase reporter, 20 h; Potency, µM (top dose mostly 53.6 µM), for the others: at the top dose activity change, negative = inhibition, usual class: inhibitors; actives 5.4% (n = 310,000); AID 2551; also: % is scaled to controls: 0 for no effect and ±100 for the full control effect; nearly all actives have a fitted effect of over 60% in size
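Read-out: Photinus luciferase luminescence; inhibitors lower reporter signal. Insect Schneider cells with Gal4-ROR gamma fusion under metallothionein promoter, UAS reporter; 700 uM final copper sulfate induction, 20 hr, ambient temperature.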
PINK1 modulator = PINK1 expression modulation; PINK1 immunofluorescence, high-content cytometry, 24 h; Potency, µM (series often up to 76.6 µM), without a hit: at the highest dose activation (PINK1 increase), usual class: activators; actives 0.2% (n = 410,000); AID 624263; active = well fitted activation curve with a large enough effect; inconclusive = small, poorly fitted or top-dose-only effect; cell line not stated here; also: % of control where 0% means no effect; nearly all actives have a fitted effect of over 65% in size
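Stable cell line, 250 cells/well, 12 h attachment; compounds pinned at 5 concentrations, 24 h; CCCP control. Fixed with nuclear dye, primary antibodies 12 h at 10 degrees C, secondary plus cell stain; laser-scanning cytometer read.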
ClpP mod = qHTS Assay for Activators of ClpP. actives 1.9% (n = 340,000). Potency, µM (highest dose often 57.5 µM), without a hit: at the highest dose activity change, negative = active. AID 651965, 2013. purified B. subtilis ClpP, FRET peptide cleavage, 20 min. ATP-dependent Clp protease proteolytic subunit (Bacillus subtilis (strain 168)), P80244; active = well fitted falling curve with a large enough effect; inconclusive = small, poorly fitted or top-dose-only effect; inactive = no such curve, though single readings can be large or run the other way; also: the source files actives as falling curves though it sought activators and does not explain the sign; nearly all actives have a fitted effect of over 65% in size
Target sequence (P80244 whole entry, looked up): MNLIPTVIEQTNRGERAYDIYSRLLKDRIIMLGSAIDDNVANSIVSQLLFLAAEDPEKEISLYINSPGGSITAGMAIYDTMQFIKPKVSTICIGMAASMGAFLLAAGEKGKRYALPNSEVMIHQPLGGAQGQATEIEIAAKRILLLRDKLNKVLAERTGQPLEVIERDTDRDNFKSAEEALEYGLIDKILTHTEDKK
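FRET quenching reversal measured ClpP activation: 10 microg/mL B. subtilis ClpP at pH 8 with the FRET-FV decapeptide, read at 430 nm after 320 nm excitation. The 20-min minus 0-min signal was scaled between DMSO/no-enzyme wells and ADEP (5.8 microM final).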
Gal4-VP16 FLuc = inhibits Gal4-VP16 luciferase reporter, ROR gamma counter-screen. Drosophila S2 Gal4-VP16 UAS-luciferase, luminescence, 20 h. Potency, µM (top dose mostly 53.6 µM), inactives show at the top dose activity, negative = inhibition, hits mostly inhibitors. actives 3.5% (n = 310,000);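 also: Gal4-VP16 expression switched on by copper sulfate through the metallothionein promoter; % is scaled to controls: 0 for no effect and ±100 for the full control effect; nearly all actives have a fitted effect of over 50% in size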
Numbers without * were called inactive; ? = inconclusive; nt = no result given; [ ] = dose if it differs, or a comment. Unless noted, calls follow the shape of the dose curve; as a rule, active = well fitted curve in the direction sought with a large enough effect; inconclusive = small, poorly fitted or top-dose-only effect, or another doubt; inactive = no such curve, though single readings can be large; an effect the other way counts as inactive or inconclusive. Potency is read from the fitted curve at half-maximal effect.

SMILES | Epigenetic reg | Sfp inh | RORg inh | PINK1 modulator | ClpP mod | Gal4-VP16 FLuc
COc1ccc(CCC(=O)c2c(O)cc(O[C@@H]3O[C@H](CO)[C@@H](O)[C@H](O)[C@H]3O[C@@H]3O[C@@H](C)[C@H](O)[C@@H](O)[C@H]3O)cc2O)cc1O | nt | nt | -5% | nt | nt | 8%
CCN1C/C(=C/c2cccc([N+](=O)[O-])c2)C(=O)/C(=C/c2cccc([N+](=O)[O-])c2)C1 | -2% | -22% | 4µM* | -2% | -3% | 3.5µM*
CCOC(=O)C(CCCOc1ccc(C(C)CC)cc1)C(=O)OCC (stereo not drawn) | -4% | 19% | 2.8µM* | 0% | 0% | ?
CC(C)(C)c1cc(C(=S)N2CCCC2)cc(C(C)(C)C)c1O | nt | 40µM* | 6.3µM* | 5% | -2% | 5µM*
COC(=O)[C@@H](NC(=O)O[C@@H]1C(=O)c2cc(Br)ccc2O[C@H]1c1ccc2c(c1)OCO2)C(C)C | 0% | -1% | 21% | nt | nt | 4%
O=C(NCCNc1ccnc2cc(Cl)ccc12)c1ccccc1F | nt | 21% | ? | 4% | -19% | 11µM*
CCCc1cc(N2CCN(c3ccccc3F)CC2)n2cnnc2n1 | -5% | nt | nt | -1% | 2% | nt
CCCn1c(Nc2nc3ccccc3n2C)nc2ccccc21 | 12% | ? | -38% | -5% | -29% | -11%
CCOC(=O)c1ccc(NC(=O)NCCc2ccccc2OC)cc1 | 4% | 19% | ? | 2% | -1% | ?
COc1ccc(C/C(C)=N/NC(=O)c2ccc(Cl)cc2)cc1 | -2% | -22% | 11µM* | 3% | nt | ?
COc1ccc(-n2c(C)cc(/C=C3\SC(=S)NC3=O)c2C)cc1 | 25µM* | 2% | -3% | 32µM* | 2% | -10%
Cc1cc(NC(=O)c2ccc(Cl)cc2)n(CCOC(=O)c2ccc(Cl)cc2)n1 | -1% | 3% | ? | 7% | 0% | 16µM*
Cc1ccc2onc(CNC(=O)N(C)Cc3ccccc3)c2c1 | 5% | nt | nt | 1% | 1% | nt
CC(C)(C)c1ccc(/C=N/OCC(=O)NCc2ccc(F)cc2)cc1 | -1% | 1% | ? | 14% | -2% | -27%
CCOC(=O)c1cc(S(=O)(=O)Nc2ccc(C)cc2Cl)[nH]n1 | 0% | nt | nt | 0% | 0% | nt
Cc1nn(C)c(C)c1C1Nc2ccccc2C(=O)N1O (stereo not drawn) | 0% | -3% | ? | -4% | -3% | -1%
COc1cc(N)c(N)cc1OC | nt | nt | nt | nt | -12% | nt
N#Cc1ccc(N2CCc3ccccc3C2)c([N+](=O)[O-])c1 | 1% | 45µM* | 39% | 1% | 1% | -2%
CCc1nnc(NC(=O)CN2CC(C)OC(C)C2)s1 (stereo not drawn) | nt | -3% | -20% | 2% | 1% | -2%
S=C(NCc1ccco1)Nc1ccc(Cl)cc1Cl | -2% | ? | 11µM* | 3% | 1% | ?
Cc1c(Cl)cccc1NC(=O)CSc1sc2c(O)cc(=O)[nH]c2c1C#N | nt | ? | 1% | 0% | nt | -1%
CC(C)(C)c1ccc(C(=O)Nc2nnc(SCC(=O)NCC3CCCO3)s2)cc1 (stereo not drawn) | nt | 17% | ? | 3% | -2% | 7.1µM*
Cc1ccc2cccc(NC(=O)c3ccc(-c4ccc(Br)cc4)o3)c2n1 | 3% | nt | nt | -1% | 0% | nt
CC(=O)c1ccc(NC(=O)CN(C)S(=O)(=O)c2cc3c(cc2C)NC(=O)CO3)cc1 | 0% | nt | nt | 1% | 3% | nt
O=C(Nc1cccc2ccccc12)N1CCN(c2ccc(F)cc2)CC1 | 4% | 13% | 3% | 5% | -25% | -1%
SMILES | Epigenetic reg | Sfp inh | RORg inh | PINK1 modulator | ClpP mod | Gal4-VP16 FLuc
COc1ccc(Cc2c(-c3ccccc3)nc3ccc(Br)cn23)c(C)c1 | nt | nt | nt | 32µM* | -2% | nt
CCOCCSc1c(C)cnc2c1c(=O)n(C)c(=O)n2C | 6% | nt | nt | 1% | -1% | nt
COc1ccc(CCc2c[nH]c(=O)c3cncnc23)cc1OC | nt | nt | nt | 2% | 3% | nt
CCOc1ccc(NC(=O)NC(C)c2c(-n3cccc3)sc3c2CCN(CC)C3)cc1 (stereo not drawn) | -1% | nt | nt | -1% | 1% | nt
COc1ccc(-c2nc(C#N)c(N3CCN(c4cccc(Cl)c4)CC3)o2)cc1OC | -1% | 14% | -11% | nt | 28µM* | 5%
Cc1cccc(N2C(=O)c3cccc4c(N(C)CCO)ccc(c34)C2=O)c1 | 3% | 5% | 1.3µM* | 0%[38.3 µM] | ? | -24%
c1ccc(SCc2nc(-c3ccncc3)no2)cc1 | 8% | -19% | ? | nt | -6% | 11µM*
COCCCn1c(=O)c2sccc2n2c(CCCC(=O)NC3CCC(C)CC3)nnc12 (stereo not drawn) | -1% | nt | nt | 4% | -11% | nt
CC(=O)c1sc2nsc(SCCN3CCCC3)c2c1N | ? | 40µM* | -45% | -1% | -4% | -11%

Bioassay records from PubChem.
